Source: PubChem BioAssay (Johns Hopkins Ion Channel Center)
KCNQ2 pot: potentiators of rat KCNQ2 potassium channel; Potassium voltage-gated channel subfamily KQT member 2 (Rattus norvegicus), O88943; CHO-K1 KCNQ2, FluxOR thallium flux fluorescence; stronger effect = higher value; B-score at 10 µM; 310,000 compounds, 0.54% hits; AID 2239, 2010;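 active = fluorescence ratio B-score at least 3 SD of library B-scores, with initial fluorescence B-score within 3 of them, cut at about 5.3 in these data; same plate scores as AID 2156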;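 note: B-score of peak minus minimum over baseline fluorescence ratio after K+ and Tl+ stimulus; positive B-score means potentiation of KCNQ2 with more thallium influx and brighter signal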
KCNQ2 inh: rat KCNQ2 potassium channel inhibitors, primary screen, cell-based, CHO-K1, FluxOR thallium flux, B-score. Potassium voltage-gated channel subfamily KQT member 2 (Rattus norvegicus), O88943. 20 min; stronger effect = lower value. B-score at 10 µM. 310,000 compounds, 1.1% hits. AID 2156, 2009;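 active = fluorescence ratio B-score at most minus 3 library SDs, with starting brightness B-score within 2 library SDs, cut at about -5.5 in these data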
Numbers stand for hits; n = inactive; x = not tested or not shown. This is a sample that favours compounds with a hit; in the whole collection about 1.6% have one here.

SMILES	KCNQ2 pot	KCNQ2 inh
COC(=O)c1c(C(=O)OC)c(-c2ccc(C(C)(C)C)cc2)n2c1CS(=O)C2 (stereo not drawn)	n	-8
CCN(CC)S(=O)(=O)c1ccc(N2CCCCC2)c(NC(=O)/C=C/c2cc(OC)c(OC)c(OC)c2)c1	n	-6.41
Cc1nnc(Sc2cc(NCCO)c([N+](=O)[O-])c3nonc23)s1	n	-7.5
COc1ccc(C(C(=O)NC2CCCC2)N(C(=O)c2snc(-c3ccc(F)cc3)c2N)c2ccc(OC)cc2)cc1 (stereo not drawn)	n	-5.7
Cc1ccsc1C1CC(=O)OC2=C1C(=O)CC(C)(C)C2 (stereo not drawn)	n	n
COc1ccc(OC)c(-c2cc(C(=O)N3CCCc4ccccc43)no2)c1	x	n
CCOC(=O)c1cc(C)sc1NC(=O)C(c1ccccc1)c1ccccc1	n	-6.01
Cc1ccc(NC(=S)NCc2ccccc2)cc1S(=O)(=O)N1CCCCC1	n	n
Clc1cccc2c1Sc1ccccc1CC2N1CCNCC1 (stereo not drawn)	n	-7.9
Cc1ccc(S(=O)(=O)Nc2ccc(NC(=O)c3c(F)c(F)c(F)c(F)c3F)cc2)cc1	n	n
O=C(CNC(c1ccccc1)c1ccccc1)Nc1ccccc1-c1ccccc1	n	-6.3
O=C(CO/N=C/c1ccccc1Cl)N1CCCc2ccccc21	n	-6.1
Clc1ccc(/C=N/Nc2nnc(-c3ncc[nH]3)c3ccccc23)cc1	n	-5.71
CN(C)S(=O)(=O)c1cccc(NC(=O)C2Cc3ccccc3CN2C(=O)c2ccco2)c1 (stereo not drawn)	x	n
CC1CCCCC1NC(=O)c1cccc(NC2=NC3CS(=O)(=O)CC3S2)c1 (stereo not drawn)	x	n
CC1CCCCN1CCCNC(=O)c1ccc(NC(=O)C2=CSCCO2)cc1 (stereo not drawn)	x	n
O=C(COc1ccc(Cl)cc1Cl)NC(=O)N1CCCCC1	x	n
COc1ccc(-c2nc(SCC(=O)NC3CCCCC3)n[nH]2)cc1	x	n
CSc1nc2ccccc2cc1/C=C(\C#N)c1cccc(Cl)c1	x	n
COC(=O)c1ccccc1NC(=O)Cn1nc2n(C)c3ccccc3n2c(=O)c1=O	x	n
Cc1ccc(SCCNC(=S)Nc2ccc(C)cc2C)cc1	7.03	n
CC1=CC(C)(C)N2C(=O)C3(NCCc4c3[nH]c3ccccc43)c3cccc1c32 (stereo not drawn)	n	n
Nc1nc(-c2cc3ccccc3o2)cs1	n	n
CC(NC(=O)c1ccc2c(c1)OCCO2)c1ccc(S(N)(=O)=O)cc1 (stereo not drawn)	x	n
Cc1cc(C)cc(OCC(=O)Nc2ccccc2N2CCCCC2)c1	x	n
SMILES	KCNQ2 pot	KCNQ2 inh
CC(=O)NS(=O)(=O)c1ccc(NC(=O)c2oc3c(Cl)cccc3c2C)cc1	n	n
O=C(CCc1nc2ccccc2[nH]1)Nc1ccccc1F	6.57	n
COc1ccc(-c2nn(-c3ccccc3)cc2C(=O)NCC(c2cccs2)N2CCOCC2)cc1 (stereo not drawn)	x	n
O=C(NCCCN1CCOCC1)C(=O)N/N=C/c1ccccc1O	n	n
Cc1cccc(NCc2cccc3ccccc23)n1	n	-5.9
CC(C)c1ccccc1NC(=O)CNCCOc1ccccc1F	n	n
CC(CC(=O)NC(C)c1ccc2c(c1)OCCO2)c1ccccc1 (stereo not drawn)	9.3	n
Cc1ccc(C)c(NS(=O)(=O)c2c(C)ccc3nsnc23)c1	x	n
COc1ccc(-c2cc(C(F)F)n3ncc(C(=O)N4CCc5ccccc5C4)c3n2)cc1	x	n
CCN(C(=O)c1cc2c(=O)[nH]c3ccc(C)cc3c2s1)c1ccccc1C	n	n
O=C(CN(Cc1ccccc1Cl)C(=O)c1csnn1)NCc1ccc2c(c1)OCO2	x	n
O=C(C[n+]1cccc(Br)c1)c1ccc(-c2ccccc2)cc1	n	n
O=C(Cn1cncn1)NCc1cc(F)ccc1F	x	n
CN(C)S(=O)(=O)c1cc(NC(=O)CSc2nn(-c3ccc(Cl)cc3)c(=S)s2)ccc1Cl	x	n
C=CCn1c(SCC(=O)N2CCOCC2)nnc1C(C)NC(=O)c1ccccc1 (stereo not drawn)	x	n
C/C(CCc1ccc2c(c1)OCO2)=N\N=C1\NC(=O)CC(C(=O)Nc2ccccc2F)S1 (stereo not drawn)	x	n
O=C(CC(Cc1ccccc1)c1ccco1)NC1CCCCC1 (stereo not drawn)	x	n
COc1ccccc1N1CCN(/N=C\c2sccc2C)CC1	n	-6.2
O=C(CCc1ccccc1)c1c(O)cc(O)cc1O	n	-8.2
CCN1CCN(Cc2ccc(NC(=O)c3ccc(C)c(NC(=O)C(=O)c4c[nH]c5ccccc45)c3)cc2C(F)(F)F)CC1	n	-7.83
COc1ccc(C(=O)Nc2ccccc2C(=O)NCCN2CCOCC2)cc1OC	n	n
Fc1ccc(Nc2ncnc3sccc23)cc1	n	n
CCCOP(=O)(OCCC)C(Nc1ccc(C(=O)O)cc1)c1ccccc1 (stereo not drawn)	n	n
CC(C)Oc1cccc(C(=O)Nc2ccccc2N2CCOCC2)c1	x	n
CCOC(=O)C1(Cc2ccccc2C(F)(F)F)CCN(C2CCN(C(C)=O)CC2)CC1	n	n
SMILES	KCNQ2 pot	KCNQ2 inh
CCCN(C(=O)Cc1ccc(S(=O)(=O)N2CCOCC2)s1)c1c(N)n(Cc2ccccc2)c(=O)[nH]c1=O	n	n
CCN1C(=O)C(CC(=O)Nc2ccc(OC)cc2)N(CCc2ccccc2)C1=S (stereo not drawn)	x	n
O=C(CC12CC3CC(CC(C3)C1)C2)N/N=C/c1ccc([N+](=O)[O-])o1	16	n
COc1cccc(/C=C/C(=O)OCC(=O)Nc2cccc(S(=O)(=O)N3CCOCC3)c2)c1OC	n	n
CC(C)c1ccc(/C=C/C(=O)n2nnc3ccccc32)cc1	n	-6.2
Cc1ccc(C(=O)NC(C)C2CC3CCC2C3)c(C)c1 (stereo not drawn)	n	-7.7
C=CCN(CC=C)C(=S)NC(=O)c1ccc(OC)cc1	n	n
CCCCCc1c2c(cc(O)c1C(=O)O)OC(=O)c1c(cc(OC)cc1C(=O)CCCC)O2	n	-6.7
O=C(NNC(=O)c1ccc2ncccc2c1)c1ccc(Cl)cc1	8.05	n
Cc1oc2c(cc(NS(=O)(=O)c3ccc(C(C)C)cc3)c3ccccc32)c1C(=O)O	n	-5.83
CCOC(=O)c1ccc(N2C(=O)C(C)=C(C)C2=O)cc1	x	n
COc1ccc(C(=O)Nn2c(SCc3cccc([N+](=O)[O-])c3)nc3ccccc3c2=O)cc1	x	n
OCCC1CN(CC2CCCCC2)CCN1CC1CCCCC1 (stereo not drawn)	6.77	n
Cc1ccc(-c2cc(C(=O)NCc3ccco3)c3ccccc3n2)o1	x	n
NC(=O)c1ccc(NC(=O)c2ccc3c(c2)CCN3S(=O)(=O)c2ccccc2)cc1	n	n
COc1cccc(NC(=O)c2cc3cccc(OC)c3o/c2=N\O)c1	n	-7.1
CCSC1=C(C#N)C(c2cccs2)C(C(=O)OC)=C(C)N1 (stereo not drawn)	n	n
Fc1ccc2nc(Nc3nc4c(F)cccc4s3)sc2c1	14	n
COc1ccc(C2CC(c3c(-c4ccccc4)c4cc(Cl)ccc4[nH]c3=O)=NN2S(C)(=O)=O)cc1 (stereo not drawn)	n	n
COc1ccc(OC)c(NC(=O)C(=S)NC2CCCCC2)c1	n	n
